G9a inh – qHTS Assay for Inhibitors of Histone Lysine Methyltransferase G9a. Potency, µM (series often up to 102 µM), usual class: inhibitors. hit rate 8.8% among 350,000. G9a H3K9 monomethylation, AlphaScreen, 2 h. Histone-lysine N-methyltransferase EHMT2 (Homo sapiens), Q96KQ7; also: nearly all actives have a fitted effect of over 75% in size
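Step 1: enzyme (final 20 nM) with compound, 15 min RT. Step 2: substrate peptide 500 nM and SAM 20 uM, 2 h RT. Step 3: anti-H3K9me1 antibody and AlphaScreen beads, 10 min, then plate read.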
JMJD2A Tudor inh – qHTS Assay for Inhibitors of JMJD2A-Tudor Domain. AlphaScreen JMJD2A-Tudor / H3K4me3 peptide binding. hit rate 4.4% among 390,000. Potency, µM (highest dose often 114 µM), usual class: inhibitors. AID 504339, 2011; also: nearly all actives have a fitted effect of over 50% in size
Target sequence (O75164 whole entry, looked up, the tested form may be a part): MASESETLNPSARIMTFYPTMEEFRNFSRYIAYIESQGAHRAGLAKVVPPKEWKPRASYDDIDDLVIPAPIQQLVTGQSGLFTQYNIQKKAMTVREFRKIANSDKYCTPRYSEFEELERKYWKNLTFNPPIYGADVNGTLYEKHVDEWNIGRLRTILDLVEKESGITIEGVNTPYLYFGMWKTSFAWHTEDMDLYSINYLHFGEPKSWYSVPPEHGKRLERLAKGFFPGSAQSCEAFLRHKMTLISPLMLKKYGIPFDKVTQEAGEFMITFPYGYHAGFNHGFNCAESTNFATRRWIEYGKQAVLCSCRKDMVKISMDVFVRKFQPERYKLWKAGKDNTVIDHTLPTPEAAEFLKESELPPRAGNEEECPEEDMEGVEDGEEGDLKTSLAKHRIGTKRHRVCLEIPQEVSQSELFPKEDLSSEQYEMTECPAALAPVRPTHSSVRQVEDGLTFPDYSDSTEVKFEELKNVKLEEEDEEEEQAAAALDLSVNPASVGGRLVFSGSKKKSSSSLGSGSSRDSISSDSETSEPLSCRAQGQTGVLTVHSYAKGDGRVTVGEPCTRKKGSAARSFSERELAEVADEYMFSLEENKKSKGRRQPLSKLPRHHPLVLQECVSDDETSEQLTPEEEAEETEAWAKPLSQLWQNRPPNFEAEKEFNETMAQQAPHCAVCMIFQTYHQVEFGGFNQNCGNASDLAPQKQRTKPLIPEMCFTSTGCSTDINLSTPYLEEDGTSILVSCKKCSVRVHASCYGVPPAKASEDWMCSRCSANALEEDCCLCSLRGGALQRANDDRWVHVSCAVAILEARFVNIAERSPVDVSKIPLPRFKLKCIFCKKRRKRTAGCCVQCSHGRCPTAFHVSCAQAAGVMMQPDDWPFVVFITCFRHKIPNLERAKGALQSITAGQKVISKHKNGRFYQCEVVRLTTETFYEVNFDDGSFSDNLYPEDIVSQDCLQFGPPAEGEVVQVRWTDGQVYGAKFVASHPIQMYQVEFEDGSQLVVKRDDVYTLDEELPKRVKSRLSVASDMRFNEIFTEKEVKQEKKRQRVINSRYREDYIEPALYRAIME
HP1b chromo inh – HTS for Inhibitors of HP1-beta Chromodomain Interactions with Methylated Histone Tails; Chromobox protein homolog 1 (Homo sapiens), P83916; AlphaScreen HP1-beta / biotin-H3K9me3 peptide binding; Potency, µM (top dose mostly 114 µM), most hits filed as inhibitors; hit rate 0.56% among 390,000; AID 540317, 2011; also: nearly all actives have a fitted effect of over 70% in size
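HP1-beta protein (50 nM final) preincubated 30 min at room temperature with biotinylated H3(1-18)K9me3 peptide (50 nM) in PBS pH 7.4, 0.01% Tween-20, then compound added for 30 min. AlphaScreen streptavidin donor/nickel chelate acceptor beads (10 ug/mL final), 30 min dark, luminescence read.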
PI5P4K alpha inh – qHTS for Inhibitors of phosphatidylinositol 5-phosphate 4-kinase (PI5P4K); Phosphatidylinositol 5-phosphate 4-kinase type-2 alpha (Homo sapiens), P48426; PI5P4Kalpha enzyme, ADP-Glo luminescence, 60 min; active compounds read low; max response, %; hit rate 1.2% among 330,000; AID 652105, 2013; active = max response of -50% or lower; inconclusive = between -30% and -50%; inactive = -30% or higher; also: value at the top dose of about 77 µM
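Single end-point luminescence (ADP-Glo) quantified ADP from PI5P4Kalpha turnover; ATP 5 microM final, 1 h at RT, 0.1% CHAPS and 0.28 mM EGTA in HEPES pH 7.4.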
PLK1 PBD block – qHTS for Inhibitors of PLK1-PDB (polo-like kinase 1 - polo-box domain): Primary Screen | AID 720504, 2013 | hit rate 2.8% among 360,000 | Potency, µM, actives largely listed as inhibitors | Plk1 PBD binding of FITC phosphopeptide, fluorescence polarization; also: series mostly up to about 57 µM; nearly all actives have a fitted effect of over 65% in size
BAZ2B block – qHTS Assay for Inhibitors of BAZ2B; Bromodomain adjacent to zinc finger domain protein 2B (Homo sapiens), Q9UIF8; AlphaScreen BAZ2B-H3K14Ac peptide displacement; Potency, µM (doses to about 114 µM), most hits filed as inhibitors; hit rate 4.4% among 360,000; also: nearly all actives have a fitted effect of over 60% in size
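Multi-concentration screen (max 110 uM) measuring displacement of acetylated histone H3 peptide from BAZ2B by AlphaScreen, using 50 nM protein, 50 nM peptide and 10 ug/mL streptavidin donor plus Ni-chelate acceptor beads.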
Numbers stand for hits; i = inactive; ? = inconclusive; nt = no result shown; [ ] = another dose, or the depositor's remark. Compounds with a hit are over-represented: about 12% of the library has one in this group of screens. Unless noted, calls follow the shape of the dose curve; as a rule, active = well fitted curve in the direction sought with a large enough effect; inconclusive = small, poorly fitted or top-dose-only effect, or another doubt; inactive = no such curve, though single readings can be large; an effect the other way counts as inactive or inconclusive.

SMILES | G9a inh | JMJD2A Tudor inh | HP1b chromo inh | PI5P4K alpha inh | PLK1 PBD block | BAZ2B block
Cc1noc(NS(=O)(=O)c2ccc(NS(=O)(=O)c3ccc(C(C)(C)C)cc3)cc2)c1C | nt | nt | nt | i | i | nt
Cc1ccc(C)c(N(CC(=O)NC2CCCC2)C(=O)CCC(=O)Nc2cc(C)on2)c1 | i | i | i | i | i | i
Cc1ccccc1OCCCCN1CCCCC1 | i | i | i | i | i | i
O=C(Nc1ncccc1O)c1ccc2c(c1)OCO2 | ? | 17.8µM | i | i | i | ?
O=S(=O)(NN1CCOCC1)c1ccc(Cl)s1 | 1.26µM | i | i | i | 21.2µM | i
C[C@H]([C@@H](N)C(=O)N[C@@H](C(=O)O)[C@@H]1O[C@H](n2ccc(=O)[nH]c2=O)[C@@H](O)[C@H]1O)[C@@H](O)c1ccc(O)cn1 | 3.2µM | i | i | i | i | ?
CCOC(=O)c1cc(CC)sc1NC(=O)c1cc([N+](=O)[O-])ccc1N1CCOCC1 | 11.2µM | i | i | i | ? | i
CC1CCc2c(sc(NC(=O)C3c4ccccc4Oc4ccccc43)c2C(N)=O)C1 (centres undefined) | i | i | i | i | i | i
CC(C)CN1CCNC(=O)C1CC(=O)NCCCN1CCCc2ccccc21 (centres undefined) | i[12.7 µM] | i | i | i | i | 79µM
COc1ccc2nc(N(Cc3cccnc3)C(=O)COc3ccccc3)sc2c1 | i | i | i | nt | nt | i
COc1ccccc1-c1noc(CCC(=O)Nc2ccccc2Cl)n1 | 2.8µM | i | i | nt | i | i
CCOC(=O)C1CCN(C(=O)CSc2n[nH]c(-c3ccc(OC)cc3)n2)CC1 | i | i | i | nt | nt | i
C[C@H]1CN([C@@H](C)CO)C(=O)CCCn2nncc2CO[C@H]1CN(C)S(=O)(=O)c1ccc(C#N)cc1 | nt | nt | nt | i | i | nt
COc1ccc(NC(=O)COC(=O)CCCc2c[nH]c3ccccc23)cc1 | ? | i | i | i | i | 50µM
CN(C(=O)CSc1n[nH]c(-c2cccs2)n1)C1CCS(=O)(=O)C1 (centres undefined) | 50.1µM | i | i | i | i | i
CCn1c(=O)cc(SCC(=O)N2CCN(c3cc(C)ccc3C)CC2)c2ccccc21 | ? | i | i | nt | nt | i
CCOc1ccccc1CNC(=O)C1CCCN(c2ncnc3onc(-c4ccc(F)cc4)c23)C1 (centres undefined) | i | i | i | nt | nt | i
COc1ccc(NS(=O)(=O)c2cc(NC(=O)C3CCCO3)ccc2N2CCCC2)cc1 (centres undefined) | 25µM | i | i | i | i | i
O=C(CCCc1ccccc1)Nc1ccc(Br)cc1F | i | ? | i | i | 6.7µM | i
CNC1=C([N+](=O)[O-])CC([N+](=O)[O-])=C(N2CCNCC2)N1C | 45µM | i | i | i | i | i
Nc1nc(Sc2ccc([N+](=O)[O-])c3nonc23)c2[nH]cnc2n1 | nt | 28µM | 8.9µM | -84 | 1.5µM | nt
CC(C)CN1C(=O)CC(Sc2ccccc2C(=O)O)C1=O (centres undefined) | 1.12µM | i | i | nt | i | i
Cn1c(C(=O)N2CCCC(C(=O)N3CCN(c4ccccc4)CC3)C2)cc2sccc21 (centres undefined) | i | i | i | nt | nt | i
COc1cccc(-c2nc(CS(=O)CC(=O)N3CCN(c4cccc(C(F)(F)F)c4)CC3)c(C)o2)c1 (centres undefined) | ? | ? | i | nt | nt | i
Cc1cccc(NS(=O)(=O)c2c(C)nc3sccn3c2=O)c1C | i | i | i | nt | nt | i
SMILES | G9a inh | JMJD2A Tudor inh | HP1b chromo inh | PI5P4K alpha inh | PLK1 PBD block | BAZ2B block
Cc1ccc(S(=O)Cc2ccc(C(=O)NC3CCCCCC3)o2)cc1 (centres undefined) | i | i | i | nt | nt | nt
O=C(O)c1ccc(-n2cccc2/C=C2/NC(=O)N(c3ccccc3)C2=O)cc1 | 8.9µM | 25µM | 16µM | ? | 19µM | 13µM
c1ccc(COc2ccc(OCCn3cncn3)cc2)cc1 | i | i | i | i | i | i
CCCN(CCC)C(=O)c1cc([N+](=O)[O-])cc2c1-c1ccc([N+](=O)[O-])cc1C2=C(C#N)C#N | 45µM | ? | i | i | ? | ?
O=[N+]([O-])c1cccnc1Sc1ccc(Cl)cc1 | 44.7µM | 56.2µM | ? | i | i | 31.6µM
O=C(NCc1ccco1)c1cc(-c2ccccn2)nc2ccccc12 | 79µM | i | i | nt | i | i
CC(=O)c1c(O)c(C)c(O)c2c1OC1=CC(=O)C(C(C)=O)C(=O)[C@@]12C (some centres undefined) | 50µM | i | i | i | i | i
Cc1ccc(C)c(CN2C(=O)c3ccccc3S(=O)c3ccc(C(=O)NCCc4ccc(Cl)cc4)cc32)c1 (centres undefined) | i | i | i | nt | nt | i
CN1C(=O)[C@H]2[C@@H](c3ccc(C(F)(F)F)cc3)N[C@]3(CCCN(Cc4cccn4C)C3=O)[C@H]2C1=O | nt | nt | nt | i | i | nt
COc1ccccc1NC(C)=O | i | i[11.4 µM] | i | i | i | nt
Cc1ccc(C(=O)NC(=S)NNC(=O)c2ccccc2[N+](=O)[O-])cc1 | 8.91µM | 56.2µM | i | ? | ? | i
COCCn1c(=O)[nH]c2cc(C(=O)NCCN3CCN(c4ccc(OC)cc4)CC3)ccc2c1=O | 10µM | i | i | i | i | i
CCN(CC)c1ccc(C=Nc2ccc(N(C)C)cc2)c(O)c1 | 0.56µM | 56µM | ? | i | i | 32µM
Cc1ccc(CNC(=O)c2cc3c(=O)n(Cc4ccco4)ccc3nc2C)cc1 | ? | i | i | nt | nt | i
CCc1ccc(OCC(=O)N(Cc2ccc(OC)cc2)C2CCS(=O)(=O)C2)cc1 (centres undefined) | i | i | i | nt | nt | i
O=C(COc1ccc(Cl)cc1)NCc1ccc(F)cc1 | i | ? | i | i | 26.7µM | i
Nc1ccc2c(c1)ncn2CCCn1cnc2cc(N)ccc21 | i | 45µM | i | nt | i | 79µM
Cc1cccc(C)c1NC(=O)C(c1ccccc1F)n1c(=O)c(-c2ccco2)nc2ccccc21 (centres undefined) | nt | nt | nt | -67 | ? | nt
COc1ccc(S(=O)(=O)C(C#N)c2nc3ccccc3nc2N2CCCC(C)C2)cc1 (centres undefined) | ? | ? | ? | i | ? | 45µM
COC(=O)c1c(NS(=O)(=O)Cc2ccccc2)sc2c1CCCC2 | ? | i | i | nt | ? | ?
O=C(CNC(=O)c1ccccc1)N/N=C/C=C/c1ccccc1 | i | i | i | i | i | i
CC(C)c1ccc(OCCCN2CCCC2)cc1 | i | 56µM | i | i | i | 56µM
COC(=O)C1=C(C)N(Cc2ccccc2)C(=NCc2ccccc2)N[C@H]1c1cccc(C(F)(F)F)c1 | nt | i | i | i | i | nt
Cc1cc(C(=O)CCl)c(C)n1CCc1ccccc1 | 50µM | 45µM | ? | ? | 27µM | i
CNc1oc(C)nc1S(=O)(=O)c1ccc(C)cc1 | i[0.0925 µM] | ? | ? | nt | i | i
CCOc1cc(/C=C2/C(=O)ON=C2C)ccc1O | 50µM | i | i | i | i | i

Screening data from PubChem.
